In PubChem BioAssay (NCATS) one finds Potency and activity change, negative = cytotoxicity data, which are given here for 38 compounds.

Inconclusive results are not listed. A call without a number means that no potency is given here. Activity calls are given as the source filed them. The call rests on the fitted dose curve; in most records, active means well fitted cell-killing curve with a large enough effect; inconclusive means small, poorly fitted or top-dose-only effect, or effect the other way; inactive means flat fitted curve, though single readings scatter. Where a SMILES comes first, the peptide text is derived from it. [ ]: non-standard residue; d: D form.

This test has as its system OV90. Description: Primary qHTS to identify gynecologic anti-cancer compounds using libraries of approved drugs and bioactive compounds (AID 1345084). Further: nearly all actives have a fitted effect of over 55% in size. Particulars: Gynecologic cancer cell panel viability, ATPlite luminescence, 48 h; series mostly up to 57.5 µM. An outline of the steps: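 In this quantitative HTS, cell killing is estimated from loss of ATP-dependent luciferase light. Cells see five compound concentrations over a 48 h exposure.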
(In general: In qHTS, concentration-response curves come from the screen itself.)
Turning to `COc1ccc(C(OC2OC(CO)C(O)C(O)C2O)C(C)O)cc1` (stereo not drawn), the Potency entry was “inactive”.

For the compound `CCOC(=O)N1CCC(NCCNC(=O)c2ccccc2C)CC1`, the Potency result was “inactive”.

In the case of `CCC(C)C(=O)O[C@@H]1[C@@H](O)[C@@H](O[C@H]2O[C@H](CO)[C@@H](O)[C@H](O)[C@H]2O)O[C@H](CO)[C@H]1O` (stereo partly drawn), the Potency result was “inactive”.

In the case of `Nc1ncnc2c1ncn2[C@H]1CCCO1`, the Potency result was “inactive”.

Take `COc1cc(-c2cccc(O)c2)cc2c1OCO2`: the Potency entry was “inactive”.

`Nc1nc(CC(=O)Nc2ccc(CCNCC(O)c3ccccc3)cc2)cs1` (stereo not drawn): the Potency result is “inactive”.

In the case of `O=C(/C=C/c1c(C(=O)O)[nH]c2cc(Cl)cc(Cl)c12)Nc1ccccc1`, the Potency result was “inactive”.

Regarding `CC1CCC2C(C)(C)C(O)CCC2(C)C12Cc1c(O)cc3c(c1O2)CN=C3N` (stereo not drawn), the Potency entry was “inactive”.

On to `CC[C@H]1OC(=O)C[C@@H](O)[C@H](C)[C@@H](O[C@@H]2O[C@H](C)[C@@H](O)[C@H](N(C)C)[C@H]2O)[C@@H](CCN2C[C@H](C)C[C@H](C)C2)C[C@@H](C)C(=O)/C=C/C(C)=C/[C@@H]1CO[C@@H]1O[C@H](C)[C@@H](O)[C@@H](OC)[C@H]1OC`, for which the Potency entry is “inactive”.

Regarding `C[C@]12C=CC(=O)C=C1CC[C@@H]1[C@@H]2[C@@H](O)C[C@@]2(C)[C@H]1CC[C@]2(O)C(=O)COC(=O)CCC(=O)O`, the Potency result is “inactive”.

Take `CC(C)=CCc1ccc(Oc2c(O)cc(C)cc2CO)c(C(=O)O)c1O`: the Potency result is “inactive”.

Consider `NS(=O)(=O)NCCNc1nonc1C(=Nc1ccc(F)c(Br)c1)NO`, for which the Potency result is “inactive”.

In the case of `CCC(=O)NS(=O)(=O)c1ccc(-c2c(-c3ccccc3)noc2C)cc1`, the Potency result is “inactive”.

For the compound `CC(=O)OC1C(O)C(C)=C(CCC(C)CC(=O)O)C2(C)CCCC(C)(C)C12` (stereo not drawn), the Potency entry was “inactive”.

As to `COC1=CC(=O)O[C@@H](/C=C/c2ccccc2)[C@@H]1O`, the Potency result is “inactive”.

Regarding `C[C@@H]1O[C@@H](O[C@@H]2[C@@H](O)[C@@H](O)[C@H](O[C@@H]3[C@@H](O)[C@@H](O[C@]4(CO)O[C@H](CO)[C@@H](O)[C@@H]4OC(=O)/C=C/c4ccc(O)cc4)O[C@H](CO)[C@H]3OC(=O)/C=C/c3ccc(O)cc3)O[C@H]2C)[C@H](O)[C@H](O)[C@H]1O`, the activity change, negative = cytotoxicity is 7.74% [at 11.6 µM] (inactive).

Take `COC(=O)[C@@H]1C2CC3c4[nH]c5ccccc5c4CCN3CC2CC[C@@H]1O` (stereo partly drawn): the Potency entry was “inactive”.

Turning to `C[C@@H]1O[C@@H](O[C@H]2[C@H](OC(=O)[C@]34CCC(C)(C)C[C@H]3C3=CCC5[C@@]6(C)CC[C@H](O[C@@H]7O[C@H](CO[C@@H]8OC[C@H](O)[C@H](O)[C@H]8O)[C@@H](O)[C@H](O)[C@H]7O)C(C)(C)C6CC[C@@]5(C)[C@]3(C)C[C@H]4O)OC[C@@H](O)[C@@H]2O)[C@H](O)[C@H](O)[C@H]1O[C@@H]1OC[C@H](O)[C@H](O[C@@H]2OC[C@@H](O)[C@H](O)[C@H]2O)[C@H]1O` (stereo partly drawn), the activity change, negative = cytotoxicity is -10.8% [at 6.55 µM] (inactive).

For `CC(=O)N[C@H](Cc1ccc(O)cc1)C(=O)N[C@H](CCCN=C(N)N)C(=O)N[C@H](Cc1ccccc1)C(N)=O` (Ac-[dY]-[dR]-[dF]-NH2), the Potency result was “inactive”.

Regarding `CC(NCc1ccc(OCc2cccc(F)c2)cc1)C(N)=O` (stereo not drawn), the Potency result was “inactive”.

With `Cc1coc2c1CC1OC1(C)CCC1OC1(C)C2` (stereo not drawn), the Potency entry was “inactive”.

With `C[C@]12CCC[C@](C)(C(=O)O)C1CCC13C=C(CO)C(CCC12)C3` (stereo partly drawn), the Potency entry was “inactive”.

For the compound `COc1cc(/C=C/C(=O)OC(C)(C)C(OC2OC(CO)C(O)C(O)C2O)C(=O)OCc2ccc(OC3OC(CO)C(O)C(O)C3O)cc2)ccc1O` (stereo not drawn), the Potency entry was “inactive”.

Turning to `COc1cc2c(cc1OC)CN(C(=O)[C@@H](NCc1ccncc1)C(C)(C)C)CC2`, the Potency entry is “inactive”.

Turning to `O=C1NCc2nc3ccccc3c(=O)n2C1Cc1c[nH]c2ccccc12` (stereo not drawn), the Potency result is “inactive”.

As to `CC1=CC(=O)CC(C)(C)C1CCC(C)OC1OC(COC(=O)c2cc(O)c(O)c(O)c2)C(O)C(O)C1O` (stereo not drawn), the Potency result is “inactive”.

`CC1C/C=C/C=C\CCCCC(O)C/C=C/C(=O)O1` (stereo not drawn): the Potency entry was “inactive”.

`CO[C@@]12CC3[C@@H]([C@@H](O)[C@@H](OC(C)=O)C4[C@](C)(COC(C)=O)CCC[C@]34C)[C@@H](C)C1=CC(=O)O2` (stereo partly drawn): the Potency result was “inactive”.

Turning to `CC1(C)CCCC2(C)C(CO)C3CCC2C31` (stereo not drawn), the Potency result was “inactive”.

Take `O=C(O[C@H]1[C@@H]2C=CO[C@@H](O[C@@H]3O[C@H](CO)[C@@H](O)[C@H](O)[C@H]3O)[C@@H]2[C@@]2(CO)O[C@@H]12)c1ccc(O)c(O)c1`: the Potency result was “inactive”.

For `C=CC(C)(C)C12CC3C(=O)NC(Cc4cnc[nH]4)C(=O)N3C1Nc1ccccc12` (stereo not drawn), the Potency result is “inactive”.

Consider `C=C1C2=CC(O)C(C)C1(C)CC/C(C)=C/CCC1(C)OC1C2=O` (stereo not drawn), for which the Potency entry was “inactive”.

Regarding `C[C@H]1CN(C[C@H](Cc2ccccc2)C(=O)NCC(=O)O)CC[C@@]1(C)c1cccc(O)c1`, the Potency entry is “inactive”.

As to `Cn1c(=O)cc(N2CCCC(N)C2)n(Cc2ccccc2C#N)c1=O` (stereo not drawn), the Potency result is “inactive”.

Regarding `CCC[C@@H]1C[C@@H](C(=O)N[C@@H]([C@H]2O[C@H](SC)[C@H](OP(=O)(O)O)[C@@H](O)[C@H]2O)[C@H](C)Cl)N(C)C1`, the Potency result is “inactive”.

Regarding `COc1cc(/C=C/CO)ccc1O[C@@H]1O[C@H](CO)[C@@H](O)[C@H](O)[C@H]1O`, the Potency result was “inactive”.

As for `CC1(O)CCC2C(C(=O)O)=COC(OC3OC(CO)C(O)C(O)C3OC(=O)/C=C/c3ccc(O)cc3)C21` (stereo not drawn), the Potency entry is “inactive”.

Take `C[C@@H](Nc1cc(NS(=O)(=O)N2CCC2)nc(SCc2cccc(F)c2F)n1)[C@@H](O)CO`: the Potency entry was “inactive”.
